Compound activity from PubChem BioAssay.
D1 PAM: Potentiators of Human D1 Dopamine Receptor: qHTS. potentiation, % at 10 µM. AID 504651, 2011. HEK293 TREx D1 cells, calcium flux, dopamine EC20 potentiation. D(1A) dopamine receptor (Homo sapiens), P21728. 360,000 tested, 0.036% active; in the data active = potentiation above about 30%; also: 0% is about no effect
D1 antagonist: Antagonist of Human D 1 Dopamine Receptor: qHTS; activity change, negative = inhibition, % at 10 µM; D(1A) dopamine receptor (Homo sapiens), P21728; HEK293 TREx D1 cells, calcium flux, dopamine EC80; active compounds read low; 360,000 tested, 3.2% active; in the data active = activity change below about -30%; also: % is scaled to controls: 0 for no effect and ±100 for the full control effect
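Compound effects on dopamine-evoked calcium signalling were measured in tetracycline-induced HEK293 Trex D1 cells. Dopamine at EC80 followed a 180 s compound pre-read, and fluorescence was tracked kinetically for 180 s more.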
TRHR agonist: qHTS for Small Molecule Agonists and Allosteric Enhancers of Human TRH Receptor: Primary Screen for Agonists. Thyrotropin-releasing hormone receptor (Homo sapiens), P34981. TRHR cells, calcium flux fluo-8, FDSS agonist mode. activation, % at 2 µM. 360,000 tested, 0.18% active. AID 493084, 2011; also: 0% is about no effect
Target sequence (P34981 whole entry, looked up): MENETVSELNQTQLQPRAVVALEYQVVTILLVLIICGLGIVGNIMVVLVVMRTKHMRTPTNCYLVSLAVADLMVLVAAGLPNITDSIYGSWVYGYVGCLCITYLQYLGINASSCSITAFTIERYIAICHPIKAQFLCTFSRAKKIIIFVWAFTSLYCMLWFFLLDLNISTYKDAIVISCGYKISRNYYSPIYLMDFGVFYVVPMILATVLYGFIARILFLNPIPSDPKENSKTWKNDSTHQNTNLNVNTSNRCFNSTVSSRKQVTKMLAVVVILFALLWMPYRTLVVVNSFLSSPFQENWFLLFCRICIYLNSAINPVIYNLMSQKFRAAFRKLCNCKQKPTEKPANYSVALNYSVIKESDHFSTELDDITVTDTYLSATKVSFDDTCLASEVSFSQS
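Steps: seed TRHR cells overnight; add fluo-8 no-wash Ca dye, RT 30 min–1.5 h; record 10 s baseline; pin-transfer compounds; monitor fluorescence 1 cycle/s for the agonist window. Calcium increases flag candidate agonists.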
D1 ag: Allosteric Agonists of the Human D1 Dopamine Receptor: qHTS | D(1A) dopamine receptor (Homo sapiens), P21728 | HEK293 T-REx D1 cells, calcium flux, agonist mode | activation, % at 2 µM | 360,000 tested, 1% active; also: 0% is about no effect
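Inducible HEK293 T-REx D1 cells, force-coupled to calcium signalling, were plated at 4000 cells/well with tetracycline and held overnight at 30 C. After no-wash calcium dye loading, compound-evoked calcium rise over 180 s flagged agonists.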
TRHR PAM: qHTS for Small Molecule Agonists and Allosteric Enhancers of Human TRH Receptor: Primary Screen for Enhancers | TRHR cells, fluo-8 calcium fluorescence, EC20 TRH enhancement | Thyrotropin-releasing hormone receptor (Homo sapiens), P34981 | 360,000 tested, 0.66% active | enhancement, % at 2 µM | AID 493056, 2011; in the data active = enhancement above about 30%; also: 0% is about no effect
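Enhancer read-out: after compound pinning and an initial kinetic agonist-mode read, an EC20 of TRH (10 nM final) was injected and fluo-8 calcium signal (Ex 480/Em 530) followed at 1 s/cycle for 100 cycles in TRHR-expressing cells.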
* = called active by the depositor; . = no result shown. Hits are enriched below; roughly 4.7% of the tested compounds scored in any of these assays. Rule as the data show it, unless noted: active = activation above about 30%; inactive = the rest.

SMILES	D1 PAM	D1 antagonist	TRHR agonist	D1 ag	TRHR PAM
CCCCCN1C(C(=O)c2ccccc2)=C(NC(=O)c2ccc(OC)c(OC)c2)c2ccccc2S1(=O)=O	-6	-15	5	25	8
CCC(=O)c1ccc(OCC(O)CNC(C)c2ccccc2)cc1 (stereo unspecified)	4	5	1	7	0
COc1ccccc1OCCCCn1c(C2CC(=O)N(c3ccccc3Cl)C2)nc2ccccc21 (stereo unspecified)	-2	3	1	37*	-8
COc1ccc(-c2nc(C)c(CCNC(=O)C(=O)Nc3ccccc3F)s2)cc1	-2	-2	1	1	7
COc1ccc(-c2noc(CCC(=O)Nc3ccc(C(F)(F)F)cc3)n2)cc1	-4	-19	1	13	10
CC(=O)c1ccc(OC(=O)C2c3ccccc3Oc3ccccc32)cc1	4	-4	1	6	-9
COc1ccc(OC)c(CNC(=O)c2ccc(NC(=O)c3nsc4ccccc34)cc2)c1	0	-2	0	0	-5
COc1ccc(C(=O)Nc2cc(C(C)=O)c(/C=C/N(C)C)oc2=O)cc1	-3	20	22	41*	-5
CCc1cccc(NC(=O)CN(C)S(=O)(=O)c2ccc3c(c2)CCCN3C(C)=O)c1	-3	-16	0	8	1
CCSc1ccccc1C(=O)N1CCN(c2nc3ccccc3s2)CC1	8	.	-1	31*	6
Cc1cc(F)ccc1S(=O)(=O)N1CCCOC1CNC(=O)C(=O)NC1CCCCC1 (stereo unspecified)	0	-3	0	2	-1
CS(=O)(=O)N(CC(=O)Nc1cccc(Cl)c1Cl)c1ccccc1	2	8	1	2	7
CCc1ccc(-n2nc(C)c3c(C(=O)N4CCN(c5ccccc5)CC4)cc(C)nc32)cc1	-1	-36*	0	1	6
CC1(C)SCC(C(=O)O)NC1=O (stereo unspecified)	5	-34*	0	2	-5
Cc1ccc(-c2noc(CSc3nnc(Cc4ccccc4)n3-c3cccc(C)c3)n2)cc1	0	-6	3	24	-1
CCc1ccc(-c2cc(C(=O)N/N=C/c3ccco3)[nH]n2)cc1	3	-67*	0	27	0
Cc1c(-c2cccc(NC(=O)Nc3ccccc3)c2)nc2ncccn12	1	-56*	0	1	-4
COC(=O)CSc1nnc2n(-c3ccccc3)c(=O)c3c4c(sc3n12)COC(C(C)C)C4 (stereo unspecified)	0	-25	-1	1	2
CCOc1ccc(CSC2=NCCN2)cc1Cl	-9	-35*	0	14	-8
CC(=O)c1cccc(NC(=O)c2sc(-n3nc(C)c(CCC(C)C)c3C)nc2C)c1	1	-3	-1	-2	4
CCOc1ccc(CN2CCN(Cc3cc4c(cc3Cl)OCO4)CC2CCO)cc1 (stereo unspecified)	-4	-5	-1	13	4
CC(=O)CSc1nc2ccccc2o1	-8	11	0	0	3
Cn1c(C(N)=O)cnc1Sc1ncc(C(F)(F)F)cc1Cl	-6	-47*	0	5	0
CCc1ccc(C2CC(=O)NC(NC(=O)c3ccc(C(C)(C)C)cc3)=N2)cc1 (stereo unspecified)	-1	3	0	0	0
O=C(COC(=O)COc1ccccc1Cc1ccccc1)Nc1cccnc1Cl	0	-1	-1	14	19
SMILES	D1 PAM	D1 antagonist	TRHR agonist	D1 ag	TRHR PAM
O=c1[nH]c(CN2CCN(c3ncccn3)CC2)nc2c(Br)cc(Br)cc12	-8	-6	1	6	30*
Cc1[nH]c2ccccc2c1/C=N/Nc1ccccn1	-1	-5	0	3	7
COc1cc(/C=C2\SC(=Nc3ccc(Cl)c(C(=O)O)c3)NC2=O)c(Br)c(Br)c1O	21	36	212*	324*	93*
CCOC(=O)c1c(-c2ccc3ccccc3c2)csc1NC(=O)CCCC(=O)O	-7	-56*	1	18	2
CCOc1ccc(-c2nc(Cn3ccn4nc(-c5ccc(OCC)c(Cl)c5)cc4c3=O)c(C)o2)cc1	2	-7	1	3	-2
CC(=O)c1cc2c(cc1NC(=O)CSc1nc3ccccc3o1)OCO2	7	-35*	0	2	4
NC(=O)c1cc2ccc(O)cc2oc1=NCc1ccccc1	-8	-17	26	150*	0
COc1ccccc1CNC(=O)c1ccc(CS(=O)(=O)c2ccc(C)cc2)o1	-4	-50*	0	12	0
CN(C)C=Nc1ccccc1C1C=NNC1=O (stereo unspecified)	-5	-34*	1	1	-6
COc1cccc(NC(=O)CCNC(=O)Cn2cnc3ccccc3c2=O)c1	1	-5	2	-1	9
COc1ccccc1CNc1ncc(-c2ccccc2)n1C	-3	-49*	-2	7	-2
Cc1ccc(C2NC(=O)NC3=C2CCc2ccccc23)cc1 (stereo unspecified)	-2	-60*	0	0	0
CCOCCCn1c(SCC(=O)Nc2ccccc2Cl)nc2c(oc3ccccc32)c1=O	-5	-12	0	-1	-4
Cc1ccc(CCNC(=O)C2CCN(S(=O)(=O)c3ccc4c(c3)NC(=O)CO4)CC2)cc1	1	-10	0	0	-9
Cc1ccc(C(=O)Nc2cccc(-c3nc4ccccc4o3)c2)c(Cl)c1	-1	-1	1	3	-3
COc1ccc(OC)c(NC(=O)CNC(=O)Cn2c(C)cc3ccccc3c2=O)c1	-3	-1	-1	1	12
C/C(=N\NC(=O)C(=O)Nc1cccc(C(F)(F)F)c1)c1ccc(Cl)s1	-3	-39*	0	7	4
Cc1c(C(=O)NCc2c(F)cc(F)cc2F)oc2ccc(S(=O)(=O)N3CCOCC3)cc12	-4	-45*	1	3	-2
O=C(c1cccs1)c1ccc(-c2cccs2)s1	-2	-38*	-1	70*	16
Cn1c(CCN2CCCCC2)nc2cc(NS(=O)(=O)c3ccccc3)ccc21	-5	-14	0	2	2
CCc1ccc(Cn2nnc(C(=O)Nc3ccc(OC)cc3OC)c2N)cc1	.	14	5	33*	7
CC(=O)N1CCN(c2ncnc3sc(-c4ccccc4)cc23)CC1	-8	-2	0	1	40*
Cc1cc(-c2ccc(C)c(S(=O)(=O)N(C(C)C)C3CCCCC3)c2)on1	-2	1	0	7	-7
OC(COc1ccccc1F)CN1CCC(Cc2ccccc2)CC1 (stereo unspecified)	-18	-42*	1	16	-5
